PubChem BioAssay (NCATS)
Results filed as inconclusive are left out. Calls of active or inactive are those of the source. Calls follow the shape of the dose curve; as a rule, active = well fitted inhibition curve with a large enough effect; inconclusive = small, poorly fitted or top-dose-only effect; inactive = flat fitted curve, though single readings scatter.

Key:
Assay in all cases: qHTS profiling for inhibitors of Plasmodium falciparum proliferation (AID 504749); also: nearly all actives have a fitted effect of over 60% in size
Details in all cases: P. falciparum in erythrocytes, SYBR Green DNA, 72 h; series mostly up to 28.7 µM
CP262 = system: CP262
Outline: (§1)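 In a 72 h erythrocytic culture (37 C, humidified, 5% CO2) at 2.5% hematocrit and 0.3% starting parasitemia, compounds were tested; SYBR Green I in detergent lysis buffer stained parasite DNA overnight.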

CP265 = system: CP265
Outline: as §1

CP266 = system: CP266
Outline: as §1

CP268 = system: CP268
Outline: as §1

CP269 = system: CP269
Outline: as §1

CP286 = system: CP286
Outline: as §1

CP291 = system: CP291
Outline: as §1

CP297 = system: CP297
Outline: as §1

CP305 = system: CP305
Outline: as §1

CP315 = system: CP315
Outline: as §1

CP325 = system: CP325
Outline: as §1

CP329 = system: CP329
Outline: as §1

CP335 = system: CP335
Outline: as §1

DFO2036 = system: DFO2036
Outline: as §1

DIV14 = system: DIV14
Outline: as §1

DIV17 = system: DIV17
Outline: as §1

DIV30 = system: DIV30
Outline: as §1

Dd2 = system: Dd2
Outline: as §1

ECU = system: ECU
Outline: as §1

FAB9 = system: FAB9
Outline: as §1

GB4 = system: GB4
Outline: as §1

HB3 = system: HB3
Outline: as §1

ICS = system: ICS
Outline: as §1

JCK = system: JCK
Outline: as §1

N140 = system: N140
Outline: as §1

P93_24 = system: P93_24
Outline: as §1

P94_40 = system: P94_40
Outline: as §1

PAD = system: PAD
Outline: as §1

PC15 = system: PC15
Outline: as §1

PC26 = system: PC26
Outline: as §1

PC49 = system: PC49
Outline: as §1

SC27B = system: SC27B
Outline: as §1

TAB109 = system: TAB109
Outline: as §1

TAB113 = system: TAB113
Outline: as §1

TAB165 = system: TAB165
Outline: as §1

W2 = system: W2
Outline: as §1

Measured: Potency

O=C(O)[C@H]1C[C@@H](CP(=O)(O)O)CCN1
inactive: all assays above
